Compound activity from PubChem BioAssay.
AGP1 TOR yeast: yeast TOR pathway AGP1-GFP modulation. S. cerevisiae AGP1-GFP multiplex flow cytometry, 3 h; GFP as percent of DMSO wells. GFP response vs DMSO, % at 10 µM. hit rate 0.02% among 320,000;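 active = GFP response relative to DMSO above a set limit, near screen average plus 3 SD, cut at about 150% in these data; inconclusive = fewer than 70 cells counted for the yeast strain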;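 note: median GFP channel fluorescence of the gated AGP1 strain per well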
CIT2-GFP yeast: yeast TOR pathway CIT2-GFP modulation. S. cerevisiae CIT2-GFP strain, flow cytometry, 3 h; 100 means same as DMSO wells. GFP response vs DMSO, % at 10 µM. hit rate 0.065% among 320,000. AID 2029;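 active = GFP response relative to DMSO above a set limit, near the screen mean plus 3 SD, cut at about 150% in these data; inconclusive = Fewer than 70 cells measured for a yeast strain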;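 note: ratio of well median GFP fluorescence to mean of DMSO wells on the plate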
MEP2-GFP yeast: modulators of TOR pathway MEP2-GFP in S. cerevisiae; GFP response vs DMSO, % at 10 µM; AID 2016; S. cerevisiae MEP2-GFP strain, flow cytometry GFP, 3 h; 100% = DMSO control level; hit rate 0.51% among 330,000;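 active = GFP response versus DMSO above a set limit, roughly screen mean plus 3 SD, cut at about 180% in these data; inconclusive = fewer than 70 cells counted for a yeast strain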;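 note: median GFP fluorescence of the barcode-gated MEP2-GFP cells per well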
RPL19A TOR yeast: alters RPL19A-GFP fluorescence in TOR pathway yeast screen; percent response vs DMSO, % at 10 µM; hit rate 0.3% among 330,000; S. cerevisiae RPL19A-GFP strain, flow cytometry, 3 h; hits give low values;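 active = percent response vs DMSO below 50%; inconclusive = fewer than 70 events counted for the yeast strain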;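 note: median channel GFP fluorescence of the barcoded RPL19A-GFP strain; ratio of sample median GFP to plate DMSO average so 100% = DMSO; lower means less RPL19A-GFP as with rapamycin TOR inhibition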
LAP4-GFP MLPCN: yeast TOR pathway LAP4-GFP modulation | S. cerevisiae LAP4-GFP multiplex, flow cytometry GFP, 3 h; median GFP as percent of DMSO wells | GFP response vs DMSO, % at 10 µM | hit rate 0.34% among 320,000;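 active = GFP response vs DMSO above a set limit, about the screen mean plus 3 SD, cut at about 150% in these data; inconclusive = under 70 cell events counted for the yeast strain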
* hit, by the source's call; [ ] = dose if it differs, or a comment. Rows were chosen to be rich in hits. Some 0.93% of all compounds tested hit in one or more screens of this group.

Results for O=C1OCCC1Sc1nnc(-c2ccco2)o1 (stereo not drawn) ?
AGP1 TOR yeast: 108; CIT2-GFP yeast: 102; MEP2-GFP yeast: 102; RPL19A TOR yeast: 98; LAP4-GFP MLPCN: 113

How did COc1ccc(CNC(=O)C2CCCN2S(=O)(=O)c2ccc(C)cc2)cc1 (stereo not drawn) do in these assays?
AGP1 TOR yeast: 97; CIT2-GFP yeast: 89; MEP2-GFP yeast: 93; RPL19A TOR yeast: 97; LAP4-GFP MLPCN: 103

Results for Cc1nc2ncnn2c(C)c1CCC(=O)NCCCN1CCN(c2cccc(Cl)c2)CC1 ?
AGP1 TOR yeast: inconclusive; CIT2-GFP yeast: inconclusive; MEP2-GFP yeast: 180*[may fluoresce violet]; RPL19A TOR yeast: 24*[may fluoresce violet]; LAP4-GFP MLPCN: 104

How did CCN(CC(=O)Nc1ccccc1C(F)(F)F)C(=O)c1oc2ccc(OC)cc2c1C do in these assays?
AGP1 TOR yeast: 104; CIT2-GFP yeast: 99; MEP2-GFP yeast: 103; RPL19A TOR yeast: 102; LAP4-GFP MLPCN: 103

How did Cc1oc(-c2ccccc2F)nc1CN1CCC(C(=O)NCc2ccco2)CC1 do in these assays?
AGP1 TOR yeast: 19; CIT2-GFP yeast: inconclusive; MEP2-GFP yeast: 202*[may fluoresce violet]; RPL19A TOR yeast: 59; LAP4-GFP MLPCN: 90

Results for COC(=O)c1cccc(NC(=O)Nc2ccc(Cl)cc2Cl)c1 ?
AGP1 TOR yeast: 20; CIT2-GFP yeast: inconclusive; MEP2-GFP yeast: 721*[may fluoresce violet]; RPL19A TOR yeast: 51; LAP4-GFP MLPCN: 110

How did Cc1noc(C)c1S(=O)(=O)Nc1cccc(CO)c1 do in these assays?
AGP1 TOR yeast: 113; CIT2-GFP yeast: 152*[may fluoresce green]; MEP2-GFP yeast: 96; RPL19A TOR yeast: 92; LAP4-GFP MLPCN: 111

How did O=C(COC(=O)Cc1cccs1)Nc1ccc(OC(F)(F)F)cc1 do in these assays?
AGP1 TOR yeast: 89; CIT2-GFP yeast: 79; MEP2-GFP yeast: 87; RPL19A TOR yeast: 86; LAP4-GFP MLPCN: 94

How did COc1ccccc1N1C(=O)CC(c2ccccc2)CC1=O do in these assays?
AGP1 TOR yeast: 100; CIT2-GFP yeast: 99; MEP2-GFP yeast: 98; RPL19A TOR yeast: 99; LAP4-GFP MLPCN: 95

What do the screens show for `CCC(=O)OC1(C)C(=O)C=C2C=C(c3ccc(C#N)cc3)OC=C2C1=O` (stereo not drawn)?
AGP1 TOR yeast: 11; CIT2-GFP yeast: inconclusive; MEP2-GFP yeast: 189*[may fluoresce violet]; RPL19A TOR yeast: 96; LAP4-GFP MLPCN: 110

What do the screens show for `CN(C)CCCNS(=O)(=O)c1ccc(N2CCC(c3ccc(Cl)cc3)=N2)cc1`?
AGP1 TOR yeast: inconclusive; CIT2-GFP yeast: inconclusive; MEP2-GFP yeast: inconclusive; RPL19A TOR yeast: 31*[may fluoresce violet]; LAP4-GFP MLPCN: inconclusive

How did CN(C(=O)Cn1cnc([N+](=O)[O-])n1)C1CCCCC1 do in these assays?
AGP1 TOR yeast: inconclusive; CIT2-GFP yeast: inconclusive; MEP2-GFP yeast: 212*[may fluoresce red and violet]; RPL19A TOR yeast: inconclusive; LAP4-GFP MLPCN: 87

How did CCN(CC)S(=O)(=O)c1ccc(O)c(C(=O)OCC(=O)NC2CCCC2)c1 do in these assays?
AGP1 TOR yeast: 116; CIT2-GFP yeast: 111; MEP2-GFP yeast: 185*; RPL19A TOR yeast: 84; LAP4-GFP MLPCN: 138

How did COc1cc(C)c(S(=O)(=O)NC2CC(C)(C)NC(C)(C)C2)cc1C do in these assays?
AGP1 TOR yeast: 20; CIT2-GFP yeast: inconclusive; MEP2-GFP yeast: 422*[may fluoresce violet]; RPL19A TOR yeast: 59; LAP4-GFP MLPCN: 102

What do the screens show for `Nc1nc(NCc2ccccc2)nc(NCc2ccccc2)c1[N+](=O)[O-]`?
AGP1 TOR yeast: 96; CIT2-GFP yeast: 96; MEP2-GFP yeast: 104; RPL19A TOR yeast: 99; LAP4-GFP MLPCN: 101

What do the screens show for `CCOC(=O)C1=C(COC(=O)c2ccc([N+](=O)[O-])o2)NC(=O)NC1C` (stereo not drawn)?
AGP1 TOR yeast: 105; CIT2-GFP yeast: 96; MEP2-GFP yeast: 101; RPL19A TOR yeast: 97; LAP4-GFP MLPCN: 109

How did COCCCNC(=O)Cn1nnc(-c2ccc(NC(=O)c3ccccc3F)cc2)n1 do in these assays?
AGP1 TOR yeast: 91; CIT2-GFP yeast: 94; MEP2-GFP yeast: 88; RPL19A TOR yeast: 92; LAP4-GFP MLPCN: 93

How did Cc1ccc(NC(=O)COC(=O)Cc2ccc(Br)cc2)cc1S(=O)(=O)N1CCOCC1 do in these assays?
AGP1 TOR yeast: 97; CIT2-GFP yeast: 108; MEP2-GFP yeast: 98; RPL19A TOR yeast: 100; LAP4-GFP MLPCN: 91

Results for CCC(C)NC(=O)CN(C1CCCCC1)S(=O)(=O)c1ccc(F)cc1 (stereo not drawn) ?
AGP1 TOR yeast: 107; CIT2-GFP yeast: 90; MEP2-GFP yeast: 99; RPL19A TOR yeast: 92; LAP4-GFP MLPCN: 101

Results for COc1ccc(NC(=O)C2CCN(S(=O)(=O)c3ccc(OC)c(OC)c3)CC2)c(OC)c1 ?
AGP1 TOR yeast: 85; CIT2-GFP yeast: 96; MEP2-GFP yeast: 179*; RPL19A TOR yeast: 85; LAP4-GFP MLPCN: 96

How did COc1ccccc1/C=C/C(=O)OC(C)CN1CCCCC1 (stereo not drawn) do in these assays?
AGP1 TOR yeast: 95; CIT2-GFP yeast: 107; MEP2-GFP yeast: 105; RPL19A TOR yeast: 100; LAP4-GFP MLPCN: 79

What do the screens show for `Cc1noc2ncnc(Sc3ccc(Br)cc3)c12`?
AGP1 TOR yeast: 100; CIT2-GFP yeast: 104; MEP2-GFP yeast: 108; RPL19A TOR yeast: 103; LAP4-GFP MLPCN: 163*

Results for O=C(CCS(=O)(=O)Cc1ccccc1F)NCCc1ccc(Cl)cc1 ?
AGP1 TOR yeast: 162*; CIT2-GFP yeast: 150*; MEP2-GFP yeast: 518*; RPL19A TOR yeast: 57

What do the screens show for `Cc1ccnn1Cc1cc(C(=O)O)c2ccccc2n1`?
AGP1 TOR yeast: 99; CIT2-GFP yeast: 84; MEP2-GFP yeast: 96; RPL19A TOR yeast: 92; LAP4-GFP MLPCN: 98

How did CSCc1ccc(C(=O)N2CCC(CCC(=O)N(C)Cc3ccccc3)CC2)o1 do in these assays?
AGP1 TOR yeast: 101; CIT2-GFP yeast: 99; MEP2-GFP yeast: 95; RPL19A TOR yeast: 102; LAP4-GFP MLPCN: 96

What do the screens show for `COc1cccc(CC(NC(C)=O)C(=O)NC2CCN(c3nnnn3-c3ccccc3)CC2)c1` (stereo not drawn)?
AGP1 TOR yeast: 108; CIT2-GFP yeast: 109; MEP2-GFP yeast: 102; RPL19A TOR yeast: 100; LAP4-GFP MLPCN: 98

What do the screens show for `CS/C(=N\S(=O)(=O)c1ccccc1)c1ccccc1`?
AGP1 TOR yeast: 102; CIT2-GFP yeast: 92; MEP2-GFP yeast: 92; RPL19A TOR yeast: 99; LAP4-GFP MLPCN: 99

How did O=C(NC1CCN(S(=O)(=O)c2ccccc2C(F)(F)F)CC1)c1ccco1 do in these assays?
AGP1 TOR yeast: 96; CIT2-GFP yeast: 105; MEP2-GFP yeast: 93; RPL19A TOR yeast: 102; LAP4-GFP MLPCN: 88

Results for Cc1cc(C(=O)O)cc(S(=O)(=O)NNC(=O)c2cccs2)c1C ?
AGP1 TOR yeast: 106; CIT2-GFP yeast: 109; MEP2-GFP yeast: 94; RPL19A TOR yeast: 112; LAP4-GFP MLPCN: 97

Results for O=C(COC(=O)c1cc(=O)[nH]c2ccccc12)NCCc1ccccc1 ?
AGP1 TOR yeast: 110; CIT2-GFP yeast: 93; MEP2-GFP yeast: 99; RPL19A TOR yeast: 106; LAP4-GFP MLPCN: 122
